Consider 27 molecules from PubChem BioAssay (Tox21).

Assay [1] can be described thus: qHTS assay to identify small molecule antagonists of the glucocorticoid receptor (GR) signaling pathway - cell viability counter screen (AID 720693). Note: nearly all actives have a fitted effect of over 55% in size. Note: potency is the fitted concentration of half-maximal effect. Background: qHTS replaces the single test concentration by a dilution series.
The nature of assay [2]: qHTS assay for identifying genotoxic compounds that show differential cytotoxicity against isogenic chicken DT40 cell lines with known DNA damage response pathways - wild type cell line (AID 743012). Note: nearly all actives have a fitted effect of over 60% in size. Note: potency is the fitted concentration of half-maximal effect. The gist of the method: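 Cells (DT40 wild type, 300/well) are treated with DMSO-dissolved compounds after a ~0.5 h pre-incubation and kept 40 h at 37 C/5% CO2. Viability is then measured by CellTiter-Glo luminescence following 30 min at room temperature.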

Assay [3] can be described thus: qHTS assay for identifying genotoxic compounds that show differential cytotoxicity against isogenic chicken DT40 cell lines with known DNA damage response pathways - Rev3 mutant cell line (AID 743014). Note: nearly all actives have a fitted effect of over 55% in size. Note: potency is the fitted concentration of half-maximal effect.
Assay [4] is described as follows: qHTS assay for identifying genotoxic compounds that show differential cytotoxicity against isogenic chicken DT40 cell lines with known DNA damage response pathways - Rad54/Ku70 mutant cell line (AID 743015). Note: nearly all actives have a fitted effect of over 60% in size. Note: potency is the fitted concentration of half-maximal effect.
Assay [5] is described as follows: qHTS assay to identify small molecule antagonists of the androgen receptor (AR) signaling pathway - cell viability counter screen (AID 743033; note: nearly all actives have a fitted effect of over 45% in size).
Assay [6] in a line: qHTS assay to identify small molecule antagonists of the androgen receptor (AR) signaling pathway using the MDA cell line - cell viability counter screen (AID 743041; note: nearly all actives have a fitted effect of over 45% in size; note: potency is the fitted concentration of half-maximal effect). The gist of the method: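 Same-well cytotoxicity was assessed by CellTiter-Fluor in MDA-kb2 AR-luc cells after 16 h of compound treatment under R1881 agonism.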
For assay [7], the target named is Androgen receptor (Homo sapiens) (UniProt P10275). Description: qHTS assay to identify small molecule antagonists of the androgen receptor (AR) signaling pathway (AID 743035; active = well fitted inhibition curve with a large enough effect in the signal ratio in the repeat runs, not every such curve was filed as active; the % refers to the signal ratio; note: potency is the fitted concentration of half-maximal effect). A digest of the protocol:
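Antagonism is scored as loss of R1881-driven beta-lactamase reporter expression in HEK293 cells carrying the reporter under a UAS element, after 16 h co-treatment at 37C and a 2 h room-temperature FRET substrate read.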

Assay [8] has the same target. Description: qHTS assay to identify small molecule agonists of the androgen receptor (AR) signaling pathway (AID 743036; active = well fitted activation curve with a large enough effect in the signal ratio in the repeat runs, with a control signal flat, not every such curve was filed as active; the % refers to the signal ratio). The gist of the method:
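Agonist activity was scored by beta-lactamase reporter fluorescence in stably transfected HEK293 cells exposed to compounds for 16 h at 37C and 5% CO2. Substrate loading took 2 h at room temperature.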

Assay [9] has the same target. In words: qHTS assay to identify small molecule agonists of the androgen receptor (AR) signaling pathway using the MDA cell line (AID 743040; note: nearly all actives have a fitted effect of over 20% in size). A digest of the protocol:
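Human breast carcinoma MDA-kb2 reporter cells (MMTV-luc, AR/GR elements) were treated for 16 h at 37C in 0% CO2 following a 5 h settling period. Signal was quantified by ONE-Glo luminescence.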

Assay [10] has the same target. In words: qHTS assay to identify small molecule antagonists of the androgen receptor (AR) signaling pathway using the MDA cell line (AID 743042; note: nearly all actives have a fitted effect of over 55% in size). A digest of the protocol:
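MDA-kb2 breast carcinoma cells carrying MMTV-luciferase (AR/GR responsive) were co-treated with compounds and the agonist R1881 for 16 h at 37C. Inhibition read as ONE-Glo luminescence; CellTiter-Fluor fluorescence measured in parallel for cytotoxicity.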

“And” between values parts separate entries of the source, which are not always exact repeats. Equal values may be shown once. Unmarked numbers belong to inactive results. Records with an inconclusive call do not appear. The source made the active and inactive calls. Unless noted, calls come from the whole dose curve; as a rule, active = well fitted curve in the direction sought with a large enough effect in the repeat runs; inconclusive = weak or mixed curves; inactive = no such curve, though single readings can be large; an effect the other way counts as inactive or inconclusive.

Androgen receptor (Homo sapiens), sequence (P10275 whole entry, looked up): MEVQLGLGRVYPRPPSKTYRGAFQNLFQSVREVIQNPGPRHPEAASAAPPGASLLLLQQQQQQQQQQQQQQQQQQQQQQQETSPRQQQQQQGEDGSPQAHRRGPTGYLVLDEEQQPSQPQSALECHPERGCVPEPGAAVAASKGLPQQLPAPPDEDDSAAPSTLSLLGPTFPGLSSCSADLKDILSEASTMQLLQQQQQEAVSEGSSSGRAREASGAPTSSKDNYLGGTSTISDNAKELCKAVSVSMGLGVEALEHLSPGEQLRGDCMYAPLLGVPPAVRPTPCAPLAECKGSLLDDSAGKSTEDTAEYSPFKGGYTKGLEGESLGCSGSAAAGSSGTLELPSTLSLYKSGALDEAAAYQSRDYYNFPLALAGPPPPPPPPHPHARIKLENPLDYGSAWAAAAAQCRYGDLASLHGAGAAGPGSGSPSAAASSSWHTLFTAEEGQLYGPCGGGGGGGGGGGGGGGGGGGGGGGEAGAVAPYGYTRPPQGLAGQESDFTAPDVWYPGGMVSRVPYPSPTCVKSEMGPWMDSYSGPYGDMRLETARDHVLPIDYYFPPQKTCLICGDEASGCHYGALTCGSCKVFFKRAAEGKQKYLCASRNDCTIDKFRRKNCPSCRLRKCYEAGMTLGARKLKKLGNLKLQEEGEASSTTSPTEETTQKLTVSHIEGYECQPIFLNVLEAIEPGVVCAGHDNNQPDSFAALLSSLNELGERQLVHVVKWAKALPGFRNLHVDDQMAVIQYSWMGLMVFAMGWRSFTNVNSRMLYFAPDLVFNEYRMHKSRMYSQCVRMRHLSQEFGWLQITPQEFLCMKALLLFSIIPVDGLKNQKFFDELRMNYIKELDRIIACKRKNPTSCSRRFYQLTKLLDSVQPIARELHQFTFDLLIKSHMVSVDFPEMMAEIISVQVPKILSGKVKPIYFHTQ

As to `CC(C)(COC(=O)c1ccccc1)COC(=O)c1ccccc1`, the Potency entry in assay [1], in assay [5] and in assay [6] was “inactive” in each case. Besides, the results for the Potency in assay [2], in assay [3] and in [4] were 54.5 µM (active), 30.6 µM (active) and 48.6 µM (active), respectively.
In the case of `CN(C)c1ccc(CCO)cc1`, the Potency result in assay [1], in assay [2], in assay [3], in assay [4] and in [6] was “inactive” throughout.
As for `CCCCCC[C@@H](O)C/C=C\CCCCCCCC(=O)OC`, the Potency entry in assay [1], in assay [2], in assay [3], in assay [4], in assay [7] and in assay [8] was “inactive” each time. The Potency entry in assay [9], in assay [6] and in assay [10] was “inactive” each time.
For `CC(C)CC(=O)C1C(=O)c2ccccc2C1=O`, the Potency result in [1], in [2], in [3], in assay [4], in assay [8] and in assay [9] was “inactive” in each case. The Potency entry in assay [6] and in assay [10] was “inactive” each time. In assay [7], the Potency was 49 µM (active).
As for `C[C@@H]1C[C@H]2O[C@@]3(O[C@@H]2C(C)(C)O)[C@H](O)[C@@]2(C)[C@@H]4CC[C@H]5C(C)(C)[C@@H](O[C@@H]6OC[C@@H](O)[C@H](O)[C@H]6O)CC[C@@]56C[C@@]46CC[C@]2(C)[C@@H]13`, the Potency result in [1], in assay [2], in assay [3], in assay [5], in assay [8] and in [9] was “inactive” in each case. The Potency entry in assay [6] and in [10] was “inactive” in each case.
As for `CCN(CC)CCNc1ccc(CNC=O)c2sc3ccc(OC)cc3c(=O)c12`, the Potency in [1] is 38.9 µM (active); in [2] it was 8.63 µM (active); in assay [3] it was 9.69 µM (active); in assay [4], 0.969 µM (active). The Potency entry in [6] was “inactive”.
On the same counts, the results for `NCC(=O)O` are “inactive”, “inactive”, “inactive”, “inactive” and “inactive”.
In the case of `COc1ccc(C(=O)c2ccc(OC)cc2O)c(O)c1`, the Potency entry in assay [1], in [2], in assay [3], in [4], in assay [5] and in [6] was “inactive” throughout. Also, the Potency entry in [10] was “inactive”.
Regarding `CCO[C@H](Cc1ccc(OCCc2ccc(OS(C)(=O)=O)cc2)cc1)C(=O)O`, the Potency entry in [1], in assay [2], in assay [3], in assay [4], in assay [7] and in assay [8] was “inactive” in each case. The Potency result in assay [9], in assay [6] and in [10] was “inactive” each time.
`ClCCOCCOCCCl`: the Potency entry in assay [1], in assay [2], in assay [3], in [4] and in assay [6] was “inactive” each time.
For the molecule `CCCOC(C(=O)OC1CCN(C)CC1)(c1ccccc1)c1ccccc1`, the Potency entry in [1] and in assay [6] was “inactive” in each case. Moreover, the figures for the Potency in assay [2], in [3] and in assay [4] were 5.96 µM (active), 7.5 µM (active) and 11.9 µM (active), respectively.
With `CCCCC(CC)COC(=O)CCCCCCCCC(=O)OCC(CC)CCCC` (stereo unspecified), the Potency entry in assay [1], in [2], in assay [3], in assay [4], in assay [5] and in assay [6] was “inactive” each time.
For the molecule `Cc1cccc(C)c1OCC(=O)N[C@@H](Cc1ccccc1)[C@@H](O)C[C@H](Cc1ccccc1)NC(=O)[C@H](C(C)C)N1CCCNC1=O`, the Potency result in assay [1] and in [9] was “inactive” each time. Moreover, the Potency was 16.8 µM (active) in assay [2], 16.8 µM (active) in [3] and 11.9 µM (active) in [4].
For the molecule `CC1=CC[C@H](C(C)C)C=C1`, the Potency entry in assay [1] and in assay [6] was “inactive” each time. Also, the Potency is 61.1 µM (active) in [2], 68.6 µM (active) in assay [3] and 61.1 µM (active) in [4].
For `Nc1ncn([C@H]2C[C@H](O)[C@@H](CO)O2)c(=O)n1`, the Potency entry in assay [1] and in [6] was “inactive” throughout. For the same molecule, the results for the Potency in [2], in assay [3] and in assay [4] were 0.106 µM (active), 0.106 µM (active) and 0.0298 µM (active), respectively.
Turning to `CN(C)c1ccc(C(c2ccccc2)c2ccc(N(C)C)cc2)cc1`, the Potency result in [1], in assay [8], in assay [9], in [6] and in assay [10] was “inactive” in each case. For the same molecule, the Potency in assay [2] was 6.86 µM (active); in assay [3], 6.86 µM (active); in [4], 8.63 µM (active).
On to `CO[C@@H]1[C@H](OC(=O)/C=C/C=C/C=C/C=C/C(=O)O)CC[C@]2(CO2)[C@H]1[C@@]1(C)O[C@@H]1CC=C(C)C`, for which the Potency result in assay [1] and in [6] was “inactive” throughout. Further, the Potency is 1.9 nM (active) and 12.2 nM (active) in assay [2]; 2.1 nM (active) and 17.2 nM (active) in assay [3]; 2.7 nM (active) and 10.9 nM (active) in assay [4].
In the case of `CCOC(=O)C(F)(F)F`, the Potency entry in assay [1], in assay [2], in assay [4] and in [6] was “inactive” each time. For the same molecule, the Potency in [3] is 34.4 µM (active).
For `COc1cccc(N(C)C(=S)Oc2ccc3c(c2)CCCC3)n1`, the Potency entry in assay [1] and in assay [6] was “inactive” each time. For the same molecule, the Potency in assay [2], in assay [3] and in assay [4] was 26.6 µM (active) throughout.
`CCN(CC)c1ccc2c(-c3ccccc3C(=O)O)c3ccc(=[N+](CC)CC)cc-3oc2c1`: the Potency result in assay [1] was “inactive”. Further, the Potency in assay [2] was 12.2 µM (active); in assay [3], 8.63 µM (active); in assay [4] it was 8.63 µM (active); in assay [6], 24.3 µM (active).
As for `CN(C)CCCN1c2ccccc2Sc2ccccc21`, the Potency entry in assay [1] and in [6] was “inactive” each time. Besides, the Potency in assay [2] is 9.02 µM (active); in assay [3], 5.69 µM (active); in assay [4], 10.1 µM (active).
As for `CC(CSC(=O)c1ccccc1)C(=O)N1C[C@@H](Sc2ccccc2)C[C@H]1C(=O)O` (stereo partly specified), the Potency entry in assay [1], in assay [2], in [3], in [4] and in assay [6] was “inactive” in each case.
On to `CC(COCCO)OCCO` (stereo unspecified), for which the Potency entry in [1], in assay [2], in assay [3], in assay [4], in assay [7] and in assay [8] was “inactive” in each case. Further, the Potency result in assay [9], in assay [6] and in [10] was “inactive” throughout.
Regarding `COc1ccc(C(=O)N2CCN(CC(=O)N3CCOCC3)CC2)cc1`, the Potency entry in [1], in [2], in assay [3], in assay [4] and in assay [6] was “inactive” in each case.
Take `OCCN1CCN(CCCN2c3ccccc3C=Cc3ccccc32)CC1`: the Potency entry in assay [1], in assay [5] and in [6] was “inactive” throughout. The Potency is 5.96 µM (active) and 13.3 µM (active) in assay [2]; 1.68 µM (active) and 15 µM (active) in assay [3]; 8.41 µM (active) and 26.6 µM (active) in assay [4].
As for `C=C(C)C(=O)OCC`, the Potency result in assay [1], in assay [2], in assay [3], in assay [4] and in assay [6] was “inactive” each time.
Regarding `O=C1OC(CN2CCOCC2)CN1/N=C/c1ccc([N+](=O)[O-])o1` (stereo unspecified), the Potency entry in assay [1], in assay [2], in assay [3], in assay [5], in assay [7] and in [8] was “inactive” throughout. Further, the Potency entry in assay [9], in [6] and in assay [10] was “inactive” in each case.
